Source: PubChem
Sampled rows, rich in hits. Any-hit rate of the full collection: about 8%.
MCF10A rerep = DNA re-replication induction in MCF 10a cells; MCF 10A DNA re-replication, Hoechst nuclear intensity, 48 h; Potency, µM (top dose mostly 46.1 µM), most hits filed as activators; hit rate 2.9% among 350,000; AID 624296; note: nearly all actives have a fitted effect of over 50% in size
HT1080 IDH1KD tx = toxicity to HT-1080 IDH1 knockdown cells (counter line); HT-1080 IDH1 knockdown viability, ATP luminescence, 48 h; Potency, µM (top dose mostly 46.1 µM), most hits filed as cytotoxic; AID 686971; hit rate 2% among 360,000
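% activity derives from luminescence (CellTiter-Glo), normalised to DMSO and no-cell wells. HT-1080-IDH1KD cells, 750/well, had 48 h compound exposure at 37 °C.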
HT1080NT lethal = kills 2HG-producing HT-1080-NT fibrosarcoma cells; HT-1080-NT fibrosarcoma viability, CellTiter-Glo ATP luminescence, 48 h; Potency, µM (series often up to 46.1 µM), usual class: cytotoxic; hit rate 1.6% among 360,000; AID 686970;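 note: NT is the 2HG producing partner of a matched IDH1 knockdown line; nearly all actives have a fitted effect of over 55% in size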
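Fibrosarcoma NT cells, 750 per well in 5% FBS RPMI, were exposed to compound for 48 hours. Viability: CellTiter-Glo luminescence.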
SW480 rerep = DNA re-replication induction in SW480 cells; SW480 DNA re-replication, Hoechst DNA content imaging, 48 h; Potency, µM (titrated, usually from 46.1 µM), actives largely listed as activators; hit rate 1.8% among 340,000; note: nearly all actives have a fitted effect of over 55% in size
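Compounds, transferred as 23 nL by pin tool, were incubated with cells for 48 hr; DNA content per nucleus was then quantified by Hoechst staining and fluorescence plate imaging.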
KB-V1 MDR tox = kills drug-selected multidrug resistant KB-V1 cells. KB-V1 MDR cells viability, CellTiter-Glo, 72 h. Potency, µM (highest dose often 46.1 µM), usual class: cytotoxic. hit rate 3.4% among 400,000. AID 1347076; note: nearly all actives have a fitted effect of over 60% in size
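Readout: CellTiter-Glo luminescence, 10 min after addition. Cells: KB-V1 MDR subline, 72 h at 37 degrees C with compound. Analysis: corrected, normalized data fitted to concentration-effect curves.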
KB-3-1 cytotox = kills parental KB-3-1 adenocarcinoma cells. KB-3-1 viability, CellTiter-Glo ATP luminescence, 72 h. Potency, µM (doses to about 46.1 µM), hits mostly cytotoxic. hit rate 1.4% among 400,000. AID 1347075; note: nearly all actives have a fitted effect of over 60% in size
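Parental KB-3-1 adenocarcinoma cells in phenol-red-free DMEM with 10% FBS were pin-treated with compounds at several concentrations, incubated 72 h at 37 °C, and viability read by CellTiter-Glo luminescence; concentration-effect curves were fitted after normalization.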
Each line names hits and unclear results; the compound was inactive in the other large screens; ! = not active in a repeat. Calls come from the whole dose curve; as a rule, active = well fitted curve in the direction sought with a large enough effect; inconclusive = small, poorly fitted or top-dose-only effect, or another doubt; inactive = no such curve, though single readings can be large; an effect the other way counts as inactive or inconclusive.

C1CCC(C(CC2CCCCN2)C2CCCCC2)CC1 (stereo not drawn)	MCF10A rerep inconclusive, HT1080 IDH1KD tx 16µM, HT1080NT lethal 12µM, KB-V1 MDR tox 18µM!, KB-3-1 cytotox inconclusive (no result: SW480 rerep)
Cc1cc(C)cc(NC(=O)Cn2nnc(C(=O)NCc3ccccc3Cl)c2N)c1	HT1080 IDH1KD tx inconclusive, HT1080NT lethal inconclusive
Cc1cccc(N2CCN(C(=O)CN3CCOc4ccccc43)CC2C)c1 (stereo not drawn)	SW480 rerep inconclusive
Cc1ccc(S(=O)(=O)N2CCOCC2)cc1C(=O)N1CCN(S(=O)(=O)c2cccc(F)c2)CC1	SW480 rerep inconclusive
CCCCNC(=O)c1ccc(C)c(NC(=O)C2=C(C)OCCS2)c1	none
O=C(Nc1ccccc1)/C(=C/c1ccc([N+](=O)[O-])cc1)NC(=O)c1ccco1	HT1080 IDH1KD tx inconclusive
O=C(Nc1ncc2c(n1)-c1ccccc1CC2)c1cccc(Cl)c1	MCF10A rerep 13µM, HT1080 IDH1KD tx inconclusive, HT1080NT lethal inconclusive, SW480 rerep inconclusive, KB-V1 MDR tox inconclusive, KB-3-1 cytotox 10µM
COc1ccc(/C=N/NC(=O)Cn2cnc3ccccc3c2=O)cc1	MCF10A rerep inconclusive, KB-V1 MDR tox 3.3µM
CNc1oc(-c2ccc(OCc3ccccc3)cc2)nc1C#N	SW480 rerep inconclusive, KB-V1 MDR tox 23.1µM
Cn1c(=O)c2cnc(-c3ccc(C(F)(F)F)cc3)nc2n(C)c1=O	none
N#C/C(=C\C=C\c1ccccc1[N+](=O)[O-])C(=O)NCc1ccccc1	MCF10A rerep 3.7µM, HT1080 IDH1KD tx inconclusive, SW480 rerep 21µM, KB-V1 MDR tox inconclusive, KB-3-1 cytotox 16µM
Cc1ccc(-n2cc(C(=O)c3cc(Cl)ccc3O)cc(C#N)c2=O)cc1	MCF10A rerep inconclusive, KB-V1 MDR tox 16µM
C[C@@H]1CN(S(=O)C(C)(C)C)[C@@H](CCO)/C1=C\c1ccccc1 (stereo partly drawn)	SW480 rerep inconclusive
Cc1c(CCOC(=O)c2cc([N+](=O)[O-])cc([N+](=O)[O-])c2)sc[n+]1CC(=O)c1ccccc1	none
NC(=O)c1ccc(Nc2nc(C(N)COCc3ccccc3)cs2)cc1 (stereo not drawn)	none (no result: MCF10A rerep, SW480 rerep)
O=C(CNC(=O)OCc1ccccc1)NC1CCCCCCC1	KB-V1 MDR tox 18µM
O=C1NC(Cc2ccccc2)c2nc3ccccc3c(=O)n2-c2cc3ccccc3cc21 (stereo not drawn)	HT1080 IDH1KD tx 9.2µM, HT1080NT lethal inconclusive, KB-V1 MDR tox inconclusive, KB-3-1 cytotox 13µM (no result: MCF10A rerep, SW480 rerep)
Cc1ccc2[nH]c(=O)c(CN(CC3CCCO3)C(=S)Nc3ccccc3)cc2c1 (stereo not drawn)	MCF10A rerep inconclusive, SW480 rerep inconclusive, KB-V1 MDR tox 4.1µM, KB-3-1 cytotox inconclusive
Cc1cc(=O)oc2ccc(OC(=O)CC(C)C)cc12	MCF10A rerep inconclusive
O=c1[nH]c2ccc(Cl)cc2c(-c2ccccc2)c1N1CCN(CCO)CC1	HT1080 IDH1KD tx inconclusive, HT1080NT lethal 11µM
O=C(Nc1ccc2c(c1)CCC2)C1CCN(c2c3c(nc4ncnn24)CCC3)CC1	HT1080 IDH1KD tx inconclusive, HT1080NT lethal inconclusive, KB-V1 MDR tox inconclusive, KB-3-1 cytotox inconclusive
CCOP(=O)(OCC)c1nc(/C=C/c2ccccc2)oc1NCc1ccc(OC)cc1	MCF10A rerep inconclusive, HT1080 IDH1KD tx inconclusive, HT1080NT lethal inconclusive, SW480 rerep inconclusive
O=C(N/N=C\c1c(O)ccc2ccccc12)c1ccc(Cn2cccn2)o1	MCF10A rerep 10.3µM, HT1080 IDH1KD tx inconclusive, HT1080NT lethal inconclusive, SW480 rerep inconclusive, KB-V1 MDR tox inconclusive, KB-3-1 cytotox 16.4µM
COC(=O)c1c(NC(=O)COc2ccc(Cl)cc2)sc2c1CC(C)(C)NC2(C)C	MCF10A rerep inconclusive, SW480 rerep inconclusive, KB-V1 MDR tox inconclusive, KB-3-1 cytotox inconclusive
O=[N+]([O-])c1ccc(Nc2ccc(Cl)cc2)nc1	MCF10A rerep inconclusive, HT1080 IDH1KD tx inconclusive
CC(=NNc1nc2ccccc2s1)c1ncccn1	MCF10A rerep inconclusive, HT1080 IDH1KD tx 1.2µM, HT1080NT lethal inconclusive, SW480 rerep inconclusive, KB-V1 MDR tox 1.3µM, KB-3-1 cytotox 2.3µM
Cc1ccc(/C=C/C(=O)c2ccccc(=O)c2O)c(C)c1	MCF10A rerep inconclusive, HT1080 IDH1KD tx 18.4µM, HT1080NT lethal 20.6µM, SW480 rerep inconclusive, KB-V1 MDR tox 8.2µM, KB-3-1 cytotox 16.4µM
O=C(NC(=S)Nc1ccc(F)cc1)c1ccc2c(c1)OCCO2	KB-3-1 cytotox 13µM
Cc1ccccc1Oc1cc(-n2ncc(Cl)c(Cl)c2=O)ncn1	MCF10A rerep 0.73µM, HT1080 IDH1KD tx 7.3µM, HT1080NT lethal 13µM, SW480 rerep inconclusive, KB-3-1 cytotox 15µM
Cc1c(C(=O)N/N=C/c2c(O)ccc3ccccc23)nnn1-c1nonc1N	HT1080 IDH1KD tx 0.58µM, HT1080NT lethal inconclusive, SW480 rerep 0.73µM, KB-3-1 cytotox inconclusive
Cc1cc(Oc2ccccc2)nc(NCc2ccccc2)n1	SW480 rerep inconclusive, KB-V1 MDR tox 20.6µM, KB-3-1 cytotox 16.4µM
CCOC(=O)[C@]12CCC=C1N(Cc1cccc3ccccc13)C(=O)[C@H](CC(=O)NCc1cccc3ccccc13)C2	KB-V1 MDR tox inconclusive (no result: MCF10A rerep, SW480 rerep)
CC(=O)Nc1ccc(S(=O)(=O)NCC(=O)OCC(=O)c2cc(C)n(-c3ccc4c(c3)OCO4)c2C)cc1	MCF10A rerep inconclusive, SW480 rerep inconclusive, KB-V1 MDR tox inconclusive
COc1cc(C(=O)NC(C)C2CC3CCC2C3)ccc1OC(F)F (stereo not drawn)	KB-V1 MDR tox 21µM
CSc1ccc(CCCCCCOC(=O)C(C)(C)C)cc1	none
O=S(=O)(NCC1CCCO1)c1ccc(Br)cc1 (stereo not drawn)	KB-V1 MDR tox inconclusive
COc1ccc(C(C[N+](=O)[O-])c2c(-c3ccccc3)cc3ccccn23)cc1 (stereo not drawn)	MCF10A rerep 18.4µM, SW480 rerep inconclusive, KB-V1 MDR tox inconclusive, KB-3-1 cytotox inconclusive
CCOC(=O)c1cc2c(C)nn(-c3ccccc3)c2s1	MCF10A rerep inconclusive
COC(=O)c1c(C)[nH]c(O)c1C=Nc1ccc(C#N)cc1	none
Cc1c(C(=O)NCc2ccccn2)sc2nc(-c3ccccc3)cn12	HT1080 IDH1KD tx inconclusive, HT1080NT lethal inconclusive, KB-3-1 cytotox 9.2µM
Cn1c(SCC(=O)c2ccc3c(c2)NC(=O)CO3)nc2ccccc21	KB-V1 MDR tox inconclusive
O=C(CN1C(=O)NC2(CCCCC2)C1=O)N1CCN(S(=O)(=O)c2ccc(Cl)s2)CC1	none
CC(C)CCOc1ccc(C2(C)NC(=O)N(CN3CCOCC3)C2=O)cc1 (stereo not drawn)	none
O=C(NCc1ccccc1)c1cccc(NC(=O)c2ccco2)c1	MCF10A rerep inconclusive, HT1080 IDH1KD tx 4.11µM, HT1080NT lethal inconclusive, KB-V1 MDR tox 8.2µM, KB-3-1 cytotox 10.3µM
COc1ccc(Cl)cc1NC(=O)c1cccc([N+](=O)[O-])c1O	MCF10A rerep inconclusive, HT1080 IDH1KD tx inconclusive, HT1080NT lethal inconclusive, KB-V1 MDR tox 21µM, KB-3-1 cytotox 12µM
CC(=NNC(=S)N1CC2CCC(CC2)C1)c1cccc(C)n1	MCF10A rerep inconclusive, HT1080 IDH1KD tx inconclusive, SW480 rerep 0.411µM, KB-V1 MDR tox inconclusive, KB-3-1 cytotox inconclusive
